Most compounds without a hit are left out; they make up all but 12% or so of the library.
PLK1 PBD block – blocks phosphopeptide binding to human PLK1 polo-box domain; P53350; Plk1 PBD binding of FITC phosphopeptide, fluorescence polarization; Potency, µM, inactives show max response, negative = inhibition, usual class: inhibitors; hit rate 2.8% among 360,000; also: potency is read from the fitted curve at half-maximal effect; series mostly up to about 57 µM; % is scaled to controls: 0 for no effect and ±100 for the full control effect; nearly all actives have a fitted effect of over 65% in size
BAZ2B inh – blocks human BAZ2B; Q9UIF8; AlphaScreen BAZ2B-H3K14Ac peptide displacement; Potency, µM (series often up to 114 µM), for the others: at the highest dose activity change, negative = inhibition, hits mostly inhibitors; hit rate 4.4% among 360,000; AID 504333; also: potency is read from the fitted curve at half-maximal effect; % is scaled to controls: 0 for no effect and ±100 for the full control effect; nearly all actives have a fitted effect of over 60% in size
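In this displacement format the biotinylated H3(5-23) peptide acetylated at Lys14 serves as ligand at 50 nM, with BAZ2B at 50 nM in PBS pH 7.4 containing 0.01% Tween-20. Donor and acceptor beads are 10 ug/mL final.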
HP1b chromo inh – blocks HP1-beta chromodomain binding to methylated histone tails; P83916; AlphaScreen HP1-beta / biotin-H3K9me3 peptide binding; Potency, µM (doses to about 114 µM), inactives show at the highest dose activity change, negative = inhibition, most hits filed as inhibitors; hit rate 0.56% among 390,000; AID 540317; also: potency is read from the fitted curve at half-maximal effect; nearly all actives have a fitted effect of over 70% in size
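AlphaScreen: HP1-beta (50 nM) preformed 30 min with biotin-H3(1-18)K9me3 peptide (50 nM) in PBS pH 7.4, 0.01% Tween-20. Compound added for 30 min at RT, then streptavidin donor/nickel chelate acceptor beads (10 ug/mL) for 30 min.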
JMJD2A Tudor inh – inhibitors of human JMJD2A Tudor domain. AlphaScreen JMJD2A-Tudor / H3K4me3 peptide binding. Potency, µM (titrated, usually from 114 µM), without a hit: top-dose activity change, negative = inhibition, actives largely listed as inhibitors. hit rate 4.4% among 390,000. AID 504339; also: potency is read from the fitted curve at half-maximal effect; % is scaled to controls: 0 for no effect and ±100 for the full control effect; nearly all actives have a fitted effect of over 50% in size
G9a block – blocks human histone lysine methyltransferase G9a. Q96KQ7. G9a H3K9 monomethylation, AlphaScreen, 2 h. Potency, µM (highest dose often 102 µM), for the others: top-dose activity, negative = inhibition, most hits filed as inhibitors. hit rate 8.8% among 350,000. AID 504332; also: potency is read from the fitted curve at half-maximal effect; % is scaled to controls: 0 for no effect and ±100 for the full control effect; nearly all actives have a fitted effect of over 75% in size
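Compounds were preincubated with 20 nM G9a for 15 min, after which biotinylated H3K9 peptide (500 nM) and SAM (20 uM) started a 2 h room-temperature reaction. Monomethylated product was quantified by antibody-based AlphaScreen chemiluminescence.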
PI5P4K alpha inh – blocks human PI5P4K alpha kinase activity; max response, %; PI5P4Kalpha enzyme, ADP-Glo luminescence, 60 min; stronger effect = lower value; hit rate 1.2% among 330,000; AID 652105; active = max response of -50% or lower; inconclusive = between -30% and -50%; inactive = -30% or higher; also: value at the top dose of about 77 µM; % is scaled to controls: 0 for no effect and ±100 for the full control effect
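PI5P4Kalpha ADP-Glo assay; 5 microM ATP final; 60 min RT reaction; HEPES pH 7.4/EGTA/CHAPS, 5% DMSO; controls lacking substrate or enzyme; luminescent end-point.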
The depositor's hits bear a star; ? = inconclusive; · = no result given; [ ] = dose if it differs, or a comment. Unless noted, calls follow the shape of the dose curve; as a rule, active = well fitted curve in the direction sought with a large enough effect; inconclusive = small, poorly fitted or top-dose-only effect, or another doubt; inactive = no such curve, though single readings can be large; an effect the other way counts as inactive or inconclusive.

SMILES	PLK1 PBD block	BAZ2B inh	HP1b chromo inh	JMJD2A Tudor inh	G9a block	PI5P4K alpha inh
CC(=O)NC(NC(=S)Nc1ccccc1Br)C(Cl)(Cl)Cl (configuration not stated)	-22%	9%	-4%	-3%	28µM*	7
CCC(CO)Oc1cc(NCc2cccnc2)c2ncn(C(C)C)c2c1 (configuration not stated)	-12%	·	10%	79µM*	·	-6
O=C1C(Cl)=C(NS(=O)(=O)c2ccc([N+](=O)[O-])cc2)C(=O)c2ccccc21	?	45µM*	?	?	-154%[59 µM]	102
COc1ccc(CC(=O)NCC2CCCN(Cc3ccc(SC)cc3)C2)cc1 (configuration not stated)	-7%	-3%	20%	-5%	·	-7
COc1ccc(OC)c(/C=C/c2[nH]c(=O)[nH]c(=O)c2[N+](=O)[O-])c1	-3%	-2%	?	-23%	·	-77*
CC(=O)Nc1ccc(SC[C@H](CC(C)C)N2CCN(CC(C)C)CCC2=O)cc1	27µM*	-10%	35%	-22%	?	-3
O=C1NC(=O)C(c2ccc(Cl)cc2Cl)N1 (configuration not stated)	-3%	·	-6%	1%	·	-2
CN1Cc2c(N3CCOCC3)nc3sc(C(=O)c4ccc(Br)cc4)c(N)c3c2CC1(C)C	-1%	35µM*	?	45µM*	45µM*	0
NS(=O)(=O)c1ccc(CCNc2nc(CN3CCOCC3)nc3sc4c(c23)CCC4)cc1	-13%	-30%	21%	-23%	13µM*	-2
COc1cccc(NC(=O)C2C3C=CC4(O3)C2C(=O)N(CCCN2CCCCC2)C4C(=O)NC2CCCCC2)c1 (configuration not stated)	-9%	?	47%	4%	-27%[12.7 µM]	2
CCCCCC/C=C/c1ccc(C2C3C=CCC(C)C3C(=O)N2Cc2ccccc2)c(F)c1 (configuration not stated)	·	·	39%	14%	·	·
O=C(Nc1ncn[nH]1)c1ccc(Cl)cc1Cl	-6%	50µM*	33%	-26%	?	9
CC1CN(C(=O)COC(=O)Cc2c(Cl)cccc2Cl)CC(C)O1 (configuration not stated)	-1%	·	32%[57 µM]	0%	·	-4
CCOc1ccc(NC(=O)CCNC(=O)Cn2cnc3ccccc3c2=O)cc1	-8%	-9%	14%	0%	-3%	0
Cn1c2[n+](c3ccc(Cl)cc3c1=O)Cc1ccccc1-2	-2%	-6%	45%	-15%	28µM*	-6
CN(Cc1ccc(F)cc1)C(=O)c1sccc1-c1ccccc1	-3%	?	54%	27%	40µM*	-20
COc1ccc2sc(-c3ccccc3OC)c(-c3ccc(SC)cc3)c2c1	-4%	·	·	·	·	14
O=c1[nH]c2ccc(NC(=S)Nc3ccccc3)cc2[nH]1	?	14%	-14%	-9%[57.1 µM]	45µM*	-2
CN(C)C1NC(=O)c2cc(-c3ccccc3)sc2N1 (configuration not stated)	-4%	50µM*	-14%	?	?	-2
Cc1nn(-c2cccc(Cl)c2)c2c1C(c1cccnc1)C(C#N)=C(N)O2 (configuration not stated)	?	50µM*	-15%	?	45µM*	·
CC(=O)N1CC(C)Sc2ccc(S(=O)(=O)NCc3ccc(F)cc3)cc21 (configuration not stated)	-11%	1%	13%[57 µM]	-10%	-20%	0
Cc1csc(N2CCN(c3cc4nc(-c5ccncc5)[nH]c4cc3Cl)CC2)n1	-19%	?	25%	79µM*	7.9µM*	-7
Cc1c(Cl)cccc1NC(=O)CNC(=O)CCCc1nc2ccccc2c(=O)[nH]1	-4%	14%	27%	-3%	45µM*	-2
COc1ccc(CNC(=O)N2CCN(c3cccc(C)c3C)CC2)cc1OC	-1%	-23%	29%	-4%	12%	6
Cc1nc(-[n+]2nc(-c3ccncc3)nn2-c2ccccc2)sc1C	-7%	·	·	·	·	-20
SMILES	PLK1 PBD block	BAZ2B inh	HP1b chromo inh	JMJD2A Tudor inh	G9a block	PI5P4K alpha inh
CCc1cccc(C)c1NC(=O)Cn1cc2c(n1)CCCC2	·	-1%	34%	-1%	4%[59 µM]	·
O=C(CCN1CCOCC1)NCc1ccccc1	-1%	-23%	3%	-16%	8%[0.501 µM]	4
CCN1CCN(C(=O)c2cc3cc([N+](=O)[O-])ccc3oc2=O)CC1	-1%	-2%	29%	1%	?	-1
Cc1cc2[nH]c(=O)c(=O)[nH]c2cc1S(=O)(=O)N(C)C1CCCCC1	-12%	1%	36%	3.5µM*	·	2
COc1ccc(C2CC(c3ccc4ccccc4c3)=NN2C(=O)CNC2CCCCC2)cc1 (configuration not stated)	-5%	56µM*	?	22µM*	10µM*	-1
O=C1/C(=C\c2ccc3c(c2)OCO3)CCC/C1=C/c1ccc2c(c1)OCO2	-1%	25µM*	-22%	?	14µM*	1
COc1ccc(OC)c(-c2noc(N3CCN(c4cccc(C)c4C)CC3)n2)c1	·	-15%	24%	-28%	?	·
COc1cccc(-n2c(-c3ccco3)nc3c(cnn3-c3ccccc3C)c2=O)c1	·	·	20%	?	-3%[59 µM]	·
Cc1c(C(=O)NCc2c(F)cc(F)cc2F)oc2ccc(S(=O)(=O)N3CCOCC3)cc12	19µM*	7%	-4%	22µM*	3%[59 µM]	-14
Cc1nnc(N2CCC(C(=O)NCCC(C)C)CC2)c2nn(-c3ccc(Cl)cc3)c(C)c12	·	1%	30%	6%	9%[59 µM]	·
COc1ccc2c(c1)c(/C=N/Nc1nc3ccccc3[nH]1)c(C)n2C	4%	28µM*	-11%	?	·	-29
OCCCNc1ncnc2c1ncn2[C@H]1CN(Cc2ccco2)C[C@@H](CO)O1	2%	·	·	·	·	-2
C/C(=N\NC(=O)c1ccc(C)cc1C)c1ccc2c(c1)Nc1ccccc1S2	2%	-29%	21%	-26%	?	9
Cc1cc(C)c2c(C)c(C(=O)Nc3c(C)n(C)n(-c4ccccc4)c3=O)oc2c1	2%	1%	35%	-11%	71µM*	2
CC(SCc1cn2cc(Cl)ccc2n1)C(=O)O (configuration not stated)	-10%	-24%	0%	50µM*	?	0
CC1=C(C(=O)Nc2ccccc2)C(c2ccc(C)o2)n2c(s/c(=C\c3ccco3)c2=O)=N1 (configuration not stated)	0%	50µM*	19%	-13%	?	-17
CC(Sc1nnc(N)s1)C(=O)NCc1ccc2c(c1)OCO2 (configuration not stated)	-12%	0%	26%	-16%	14%[12.7 µM]	3
Cc1ccc(NC(=O)Cn2nc(C)n3cccc3c2=O)c(C)c1	·	-18%	44%	-21%	-39%[59 µM]	·
CC1Cc2cc(/C(O)=C3\C(=O)C(=O)N(CCN(C)C)C3c3ccccc3F)ccc2O1 (configuration not stated)	-7%	-5%	24%	-31%	10%[12.7 µM]	·
